Experimental data taken from PubChem BioAssay (NCATS).
Inconclusive results are not listed. Activity calls are given as the source filed them. Unless noted, calls follow the shape of the full dose curve.

Assays:
[1] = P-glycoprotein substrates identified in KB-8-5-11 adenocarcinoma cell line, qHTS therapeutic library screen (AID 1346987; active = well fitted curve in the direction sought with a large enough effect; an effect the other way counts as inactive or inconclusive; also: nearly all actives have a fitted effect of over 65% in size; also: potency is read from the fitted curve at half-maximal effect); conditions: KB-8-5-11 (P-gp overexpressing) viability, CellTiter-Glo, 72 h; series mostly up to 44.5 µM
How it was run: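 KB-8-5-11: colchicine-selected sub-line of KB-3-1 over-expressing P-gp; assay medium lacked colchicine. 72 h drug exposure at 37 degree C, CellTiter-Glo.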

[2] = Natriuretic polypeptide receptor (hNpr1) antagonism - Pilot counterscreen GloSensor control cell line (AID 1347045); conditions: HEK293 cGMP GloSensor cells, SNP-stimulated luminescence, 20 min; series mostly up to 38.3 µM
How it was run: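 HEK293 cells carrying the GloSensor cGMP sensor (GIP/pGS-40F) were loaded with 2% GloSensor reagent for 2 h, exposed to compounds for 30 min, and then stimulated with 50 uM sodium nitroprusside for 20 min at room temperature.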

[3] = molecular target: Atrial natriuretic peptide receptor 1 (Homo sapiens) (UniProt P16066); test: Natriuretic polypeptide receptor (hNpr1) antagonism - Pilot screen (AID 1347049); conditions: hNpr1 cells, antagonist mode cGMP read-out; series mostly up to 57.5 µM;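 also: agonist-evoked cGMP luminescence read 20 min after hNppA addition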
How it was run: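 HEK293 cells co-expressing hNpr1 and the GloSensor pGS-40F cGMP luciferase sensor were preloaded with 2% GloSensor reagent for 2 h. Compounds were added for 30 min at room temperature, then cells were stimulated with 0.1 nM hNppA for 20 min before luminescence readout.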

[4] = molecular target: Atrial natriuretic peptide receptor 2 (Homo sapiens) (UniProt P20594); test: Natriuretic polypeptide receptor (hNpr2) antagonism - Pilot subtype selectivity assay (AID 1347050); conditions: NPR2-expressing cells, cGMP antagonist-mode read-out; series mostly up to 38.3 µM
How it was run: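 cGMP-sensor HEK293/hNpr2 cells; 2% GloSensor reagent 2 h RT; compounds 30 min; baseline luminescence read; 1 nM hNppC agonist 20 min RT; final luminescence read by CCD camera. Antagonism = reduced post-agonist signal.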

[5] = molecular target: Parathyroid hormone/parathyroid hormone-related peptide receptor (Homo sapiens) (UniProt Q03431); test: qHTS for PTHR1 Agonists: Optimization Screen against the NCGC LOPAC library (AID 1347079; active = well fitted curve in the direction sought with a large enough effect; an effect the other way counts as inactive or inconclusive;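 also: GloSensor cAMP luminescence in HEK-293 GP2 cells expressing human PTHR1 with IBMX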); conditions: HEK293 GP2 PTHR1 GloSensor cAMP luminescence, 1 h; series mostly up to 57.1 µM
How it was run: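 Compounds were tested across a qHTS titration. PTHR1-expressing GP2 cells report cAMP rises via GloSensor luminescence after 1 hr compound exposure at 37C with IBMX present.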

[6] = qHTS for Inhibitors of the Functional Ribonucleoprotein Complex (vRNP) of Lassa (LASV) Arenavirus: LASV Primary Screen - GLuc reporter signal (AID 1347082; calls by dose curve; tested in HEK293 reporter line; also: nearly all actives have a fitted effect of over 60% in size); conditions: LASV minigenome vRNP, Gaussia luciferase reporter; series mostly up to 57.5 µM
[7] = qHTS for Inhibitors of the Functional Ribonucleoprotein Complex (vRNP) of Lassa (LASV) Arenavirus: Viability assay - alamar blue signal for LASV Primary Screen (AID 1347083; calls by dose curve; tested in HEK293 reporter line; also: nearly all actives have a fitted effect of over 80% in size); conditions: cell viability, alamar blue fluorescence (LASV minigenome counter-screen); series mostly up to 57.5 µM
[8] = qHTS for Inhibitors of the Functional Ribonucleoprotein Complex (vRNP) of Lymphocytic Choriomeningitis Arenaviruses (LCMV): Viability assay - alamar blue signal for LCMV Primary Screen (AID 1347085; calls by dose curve; tested in HEK293 reporter line; also: nearly all actives have a fitted effect of over 80% in size); conditions: alamar blue viability counter-screen, LCMV vRNP screen cells; series mostly up to 57.5 µM
[9] = molecular target: Nucleoprotein (Lymphocytic choriomeningitis virus (strain Armstrong)) (UniProt P09992); test: qHTS for Inhibitors of the Functional Ribonucleoprotein Complex (vRNP) of Lymphocytic Choriomeningitis Arenaviruses (LCMV): LCMV Primary Screen - GLuc reporter signal (AID 1347086); conditions: LCMV minigenome vRNP cell assay, Gaussia luciferase reporter; series mostly up to 57.5 µM; also: nearly all actives have a fitted effect of over 70% in size
[10] = NS1 protein of Zika virus - qHTS assay to identify small molecule inhibitors in human HEK 293 cells (AID 1347053; active = well fitted curve in the direction sought with a large enough effect; an effect the other way counts as inactive or inconclusive; also: nearly all actives have a fitted effect of over 55% in size); conditions: HEK293 ZIKV MR766 infection, NS1 TR-FRET, 24 h; series mostly up to 46.1 µM
How it was run: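 Inhibition of NS1 expression was scored in HEK 293 cells given compound 1 h ahead of MR766 virus (MOI = 0.5). Following 24 h at 37 C, two anti-NS1 antibodies generated a TR-FRET signal, scaled between uninfected and infected controls.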

[11] = molecular target: T1, Tyrosine-protein phosphatase non-receptor type substrate 1 (Homo sapiens) + Leukocyte surface antigen CD47 (Homo sapiens) (UniProt P78324+Q08722); test: CD47-SIRPalpha protein protein interaction - LANCE assay qHTS validation (AID 1347057; active = well fitted curve in the direction sought with a large enough effect in the signal ratio, with a control signal flat, not every such curve was filed as active; the % refers to the signal ratio); conditions: Recombinant CD47-His / biotin-SIRPalpha, TR-FRET ratio; series mostly up to 38.3 µM
How it was run: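 First, His-tagged CD47 and Eu-labelled anti-His antibody met the compound for 30 min; next, site-specifically biotinylated SIRPalpha was added for 30 min; finally streptavidin-APC was added before reading the TR-FRET ratio.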

[12] = molecular target: T1, Tyrosine-protein phosphatase non-receptor type substrate 1 (Homo sapiens) + Leukocyte surface antigen CD47 (Homo sapiens); test: CD47-SIRPalpha protein protein interaction - Alpha assay qHTS validation (AID 1347059; active = well fitted curve in the direction sought with a large enough effect; an effect the other way counts as inactive or inconclusive;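 also: bead proximity luminescence from CD47 binding SIRPalpha after compound preincubation with SIRPalpha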); conditions: AlphaScreen CD47-His/biotin-SIRPalpha binding, LOPAC; series mostly up to 38.3 µM
How it was run: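 Soluble extracellular domains: Avi-tag biotinylated SIRPalpha (25 nM) preincubated 30 min RT with compound, then 6His-CD47 (12.5 nM) 30 min; Ni-NTA acceptor and streptavidin donor beads (10 ug/mL) 30 min, AlphaScreen read. PBS pH 7.4, 0.05% IGEPAL.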

[13] = molecular target: T1, Tyrosine-protein phosphatase non-receptor type substrate 1 (Homo sapiens) + Leukocyte surface antigen CD47 (Homo sapiens); test: CD47-SIRPalpha protein protein interaction - HTRF assay qHTS validation (AID 1347058; active = well fitted curve in the direction sought with a large enough effect in the signal ratio, not every such curve was filed as active; the % refers to the signal ratio); conditions: TR-FRET HTRF CD47-His / biotin-SIRPalpha binding, ratio 665/615; series mostly up to 38.3 µM
How it was run: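 TR-FRET read (Ch1/Ch2 ratio) of soluble extracellular CD47 and Avi-biotinylated SIRPalpha domains in PBS pH 7.4 with 0.05% IGEPAL; 7-point compound titration. Sequential 30 min room-temperature steps; non-biotinylated SIRPalpha as control inhibitor.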

[14] = qHTS of pediatric cancer cell lines to identify multiple opportunities for drug repurposing: Primary screen for DAOY cells (AID 1347090; active = well fitted curve in the direction sought with a large enough effect; an effect the other way counts as inactive or inconclusive; also: potency is read from the fitted curve at half-maximal effect; nearly all actives have a fitted effect of over 55% in size); conditions: DAOY medulloblastoma viability, CellTiter-Glo luminescence, 48 h; series mostly up to 92.7 µM
How it was run: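 Eight- or eleven-point concentration series, 48 h treatment at 37 degrees C in growth media; readout CellTiter-Glo luminescence. Potency and efficacy were taken from the concentration-response curves.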

[15] = qHTS of pediatric cancer cell lines to identify multiple opportunities for drug repurposing: Primary screen for A673 cells (AID 1347092; active = well fitted curve in the direction sought with a large enough effect; an effect the other way counts as inactive or inconclusive; also: potency is read from the fitted curve at half-maximal effect; nearly all actives have a fitted effect of over 45% in size); conditions: A673 Ewing sarcoma viability, CellTiter-Glo ATP luminescence, 48 h; series mostly up to 92.7 µM
How it was run: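 Cell viability of A673 measured by CellTiter-Glo ATP luminescence after 48 hours compound exposure. Dilution series spanned 0.78 nM to 46 µM (MIPE, 11-point) or 0.59 nM to 46 µM (NPC, 8-point); bortezomib 2.3 uM positive control.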

[16] = qHTS of pediatric cancer cell lines to identify multiple opportunities for drug repurposing: Primary screen for SK-N-MC cells (AID 1347093; active = well fitted curve in the direction sought with a large enough effect; an effect the other way counts as inactive or inconclusive; also: potency is read from the fitted curve at half-maximal effect); conditions: SK-N-MC viability, CellTiter-Glo luminescence, 48 h; series mostly up to 92.7 µM
How it was run: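 Metabolically active cells were quantified by ATP-dependent luminescence (CellTiter-Glo, 15 min at room temperature) following 48 h treatment. Cells had been plated at 500-1,000 per well and settled for 5 h beforehand.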

[17] = qHTS of pediatric cancer cell lines to identify multiple opportunities for drug repurposing: Primary screen for BT-37 cells (AID 1347094; active = well fitted curve in the direction sought with a large enough effect; an effect the other way counts as inactive or inconclusive; also: potency is read from the fitted curve at half-maximal effect); conditions: BT-37 viability, CellTiter-Glo luminescence, 48 h; series mostly up to 116 µM
How it was run: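 Viability was measured as metabolically active cells after 48 hours of treatment, read by CellTiter-Glo luminescence. Compounds were tested at multiple final concentrations, giving concentration-response curves.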

Measured: Potency

Nucleoprotein (Lymphocytic choriomeningitis virus (strain Armstrong)), sequence (P09992 whole entry, looked up): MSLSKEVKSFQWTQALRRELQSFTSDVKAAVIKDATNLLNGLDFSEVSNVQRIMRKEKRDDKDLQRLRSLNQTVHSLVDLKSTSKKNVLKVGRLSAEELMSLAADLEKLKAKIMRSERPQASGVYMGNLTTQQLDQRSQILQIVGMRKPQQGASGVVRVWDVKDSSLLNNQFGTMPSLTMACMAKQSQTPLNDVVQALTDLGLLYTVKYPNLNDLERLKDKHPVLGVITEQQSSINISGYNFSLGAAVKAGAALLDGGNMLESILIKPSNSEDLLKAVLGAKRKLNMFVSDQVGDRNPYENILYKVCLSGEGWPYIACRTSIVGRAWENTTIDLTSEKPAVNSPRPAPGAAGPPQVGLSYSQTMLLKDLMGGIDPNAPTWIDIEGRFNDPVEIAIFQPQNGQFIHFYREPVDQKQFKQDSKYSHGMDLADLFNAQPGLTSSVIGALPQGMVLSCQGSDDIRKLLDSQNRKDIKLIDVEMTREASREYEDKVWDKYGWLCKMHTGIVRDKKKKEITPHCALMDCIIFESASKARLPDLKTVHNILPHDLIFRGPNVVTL
Atrial natriuretic peptide receptor 1 (Homo sapiens), sequence (P16066 whole entry, looked up): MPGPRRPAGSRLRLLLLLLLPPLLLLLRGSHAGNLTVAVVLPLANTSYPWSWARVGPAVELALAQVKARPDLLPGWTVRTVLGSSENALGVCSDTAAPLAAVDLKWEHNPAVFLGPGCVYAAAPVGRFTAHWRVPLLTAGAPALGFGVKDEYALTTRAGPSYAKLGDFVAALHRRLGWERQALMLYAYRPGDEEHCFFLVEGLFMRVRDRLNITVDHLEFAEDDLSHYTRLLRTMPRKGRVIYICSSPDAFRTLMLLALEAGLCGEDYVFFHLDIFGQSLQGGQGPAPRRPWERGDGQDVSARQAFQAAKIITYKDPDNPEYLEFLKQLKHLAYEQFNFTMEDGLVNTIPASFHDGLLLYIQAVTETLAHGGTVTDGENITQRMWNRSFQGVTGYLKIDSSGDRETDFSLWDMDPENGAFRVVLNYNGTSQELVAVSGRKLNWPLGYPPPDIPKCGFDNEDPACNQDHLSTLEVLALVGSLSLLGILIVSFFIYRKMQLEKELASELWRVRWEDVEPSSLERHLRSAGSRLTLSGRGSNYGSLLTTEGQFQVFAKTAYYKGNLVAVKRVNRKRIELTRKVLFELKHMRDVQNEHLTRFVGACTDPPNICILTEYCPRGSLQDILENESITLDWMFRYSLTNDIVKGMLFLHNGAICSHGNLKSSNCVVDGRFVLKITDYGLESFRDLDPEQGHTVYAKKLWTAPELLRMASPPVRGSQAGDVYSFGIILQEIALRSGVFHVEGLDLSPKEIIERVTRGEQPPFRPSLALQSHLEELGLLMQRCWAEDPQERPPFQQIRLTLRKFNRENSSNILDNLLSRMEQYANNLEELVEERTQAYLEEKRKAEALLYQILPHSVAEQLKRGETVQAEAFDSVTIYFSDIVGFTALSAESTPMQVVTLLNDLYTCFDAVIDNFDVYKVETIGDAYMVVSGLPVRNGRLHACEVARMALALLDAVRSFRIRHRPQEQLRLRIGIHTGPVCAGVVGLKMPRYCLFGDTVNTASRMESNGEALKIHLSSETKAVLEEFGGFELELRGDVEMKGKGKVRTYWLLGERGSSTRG
T1 sequence (P78324 whole entry, looked up): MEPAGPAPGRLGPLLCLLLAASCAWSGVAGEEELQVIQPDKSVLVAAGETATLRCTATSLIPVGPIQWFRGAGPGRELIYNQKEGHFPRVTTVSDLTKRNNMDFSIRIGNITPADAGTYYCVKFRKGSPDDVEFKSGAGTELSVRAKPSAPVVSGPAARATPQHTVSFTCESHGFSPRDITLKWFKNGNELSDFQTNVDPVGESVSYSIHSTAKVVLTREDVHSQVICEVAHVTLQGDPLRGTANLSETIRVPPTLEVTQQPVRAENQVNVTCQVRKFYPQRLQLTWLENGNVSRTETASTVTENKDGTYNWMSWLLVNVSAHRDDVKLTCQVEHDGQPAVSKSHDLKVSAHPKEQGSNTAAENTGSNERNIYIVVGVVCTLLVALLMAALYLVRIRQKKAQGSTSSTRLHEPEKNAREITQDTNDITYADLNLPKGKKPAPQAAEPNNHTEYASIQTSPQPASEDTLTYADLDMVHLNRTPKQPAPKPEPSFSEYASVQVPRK
T1 sequence (Q08722 whole entry, looked up): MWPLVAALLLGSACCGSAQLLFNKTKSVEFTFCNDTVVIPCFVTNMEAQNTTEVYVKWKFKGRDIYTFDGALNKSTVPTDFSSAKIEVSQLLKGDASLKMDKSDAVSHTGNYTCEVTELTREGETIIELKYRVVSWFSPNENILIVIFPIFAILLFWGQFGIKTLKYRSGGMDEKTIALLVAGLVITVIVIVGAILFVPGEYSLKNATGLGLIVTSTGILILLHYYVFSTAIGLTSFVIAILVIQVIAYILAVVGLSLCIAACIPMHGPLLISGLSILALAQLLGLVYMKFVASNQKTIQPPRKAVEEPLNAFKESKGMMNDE
Atrial natriuretic peptide receptor 2 (Homo sapiens), sequence (P20594 whole entry, looked up): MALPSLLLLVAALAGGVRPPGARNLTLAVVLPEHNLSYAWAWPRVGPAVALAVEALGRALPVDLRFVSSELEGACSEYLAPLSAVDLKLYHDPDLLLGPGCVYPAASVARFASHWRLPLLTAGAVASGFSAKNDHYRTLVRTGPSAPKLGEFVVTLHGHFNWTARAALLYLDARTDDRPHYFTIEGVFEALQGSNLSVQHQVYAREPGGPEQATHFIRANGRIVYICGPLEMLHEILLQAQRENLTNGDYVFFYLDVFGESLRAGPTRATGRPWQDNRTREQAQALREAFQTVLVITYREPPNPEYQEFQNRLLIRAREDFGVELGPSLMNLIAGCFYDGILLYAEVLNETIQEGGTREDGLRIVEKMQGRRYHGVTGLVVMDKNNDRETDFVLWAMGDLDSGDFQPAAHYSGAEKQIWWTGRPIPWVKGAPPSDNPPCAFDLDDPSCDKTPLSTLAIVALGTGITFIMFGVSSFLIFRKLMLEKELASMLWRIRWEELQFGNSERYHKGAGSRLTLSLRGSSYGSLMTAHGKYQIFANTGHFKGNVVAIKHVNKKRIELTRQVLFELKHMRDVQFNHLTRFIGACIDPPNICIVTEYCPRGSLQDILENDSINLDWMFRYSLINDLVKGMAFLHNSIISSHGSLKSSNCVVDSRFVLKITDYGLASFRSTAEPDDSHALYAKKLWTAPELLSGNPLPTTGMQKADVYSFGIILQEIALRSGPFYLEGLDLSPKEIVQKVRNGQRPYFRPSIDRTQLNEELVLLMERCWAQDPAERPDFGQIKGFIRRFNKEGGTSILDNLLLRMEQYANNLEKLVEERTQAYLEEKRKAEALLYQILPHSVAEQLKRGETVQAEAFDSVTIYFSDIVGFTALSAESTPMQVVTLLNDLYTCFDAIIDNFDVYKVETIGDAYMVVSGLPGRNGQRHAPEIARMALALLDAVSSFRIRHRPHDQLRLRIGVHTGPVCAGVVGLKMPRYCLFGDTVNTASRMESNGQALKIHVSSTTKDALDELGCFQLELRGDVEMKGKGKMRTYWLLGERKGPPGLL
Parathyroid hormone/parathyroid hormone-related peptide receptor (Homo sapiens), sequence (Q03431 whole entry, looked up): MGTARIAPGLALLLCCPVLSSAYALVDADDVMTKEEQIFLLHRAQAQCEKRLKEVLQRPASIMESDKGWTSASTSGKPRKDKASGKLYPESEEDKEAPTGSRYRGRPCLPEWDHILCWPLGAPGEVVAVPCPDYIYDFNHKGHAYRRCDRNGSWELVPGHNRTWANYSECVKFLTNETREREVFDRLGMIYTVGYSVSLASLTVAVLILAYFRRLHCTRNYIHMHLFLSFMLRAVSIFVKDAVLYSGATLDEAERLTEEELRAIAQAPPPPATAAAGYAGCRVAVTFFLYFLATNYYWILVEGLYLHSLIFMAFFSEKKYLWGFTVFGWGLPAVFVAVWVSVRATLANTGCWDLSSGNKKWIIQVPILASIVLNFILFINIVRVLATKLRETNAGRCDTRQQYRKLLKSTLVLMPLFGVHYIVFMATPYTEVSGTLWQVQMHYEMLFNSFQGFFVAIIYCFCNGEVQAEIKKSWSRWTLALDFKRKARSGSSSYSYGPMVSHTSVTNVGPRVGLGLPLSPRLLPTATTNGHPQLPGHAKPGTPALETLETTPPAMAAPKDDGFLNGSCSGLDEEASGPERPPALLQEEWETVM

CC(C)[C@@]1(NC(=O)[C@@H]2C[C@@H]3c4cccc5[nH]cc(c45)C[C@H]3N(C)C2)O[C@@]2(O)[C@@H]3CCCN3C(=O)[C@H](Cc3ccccc3)N2C1=O
inactive: [1] | [2] | [3] | [4] | [5] | [6] | [7] | [8] | [9]

C=CCN(C1=NCCN1)c1c(Cl)cccc1Cl
inactive: [1] | [2] | [3] | [4] | [5] | [6] | [7] | [8] | [9]

COc1ccc(CNC(=O)/C=C/c2ccc3[nH]cc(CCN(C)C)c3c2)cc1
inactive: [2] | [3] | [4] | [10] | [11] | [12] | [5] | [6] | [7] | [8] | [9]

c1ccc2c(N3CCNCC3)cccc2c1
inactive: [2] | [3] | [4] | [10] | [11] | [13] | [12] | [5] | [6] | [7] | [8] | [9]

CC(N)c1cccc(Cl)c1Cl (centres undefined)
inactive: [2] | [3] | [4] | [10] | [11] | [13] | [12] | [5] | [6] | [7] | [8] | [9]

O=C1CCCCC1CN1CCCCC1 (centres undefined)
inactive: [1]

C[N+](C)(C)CCOC(=O)CBr
inactive: [2] | [3] | [4] | [10] | [11] | [13] | [12] | [5] | [6] | [7] | [8] | [9]

CC1=C2C[C@H]3[C@@H](CC=C4C[C@@H](O)CC[C@@]43C)[C@@H]2CC[C@]12O[C@@H]1C[C@H](C)CN[C@H]1[C@H]2C
inactive: [1] | [6] | [7] | [8] | [9]

C[C@]12C=CC(=O)C=C1CC[C@@H]1[C@@H]2CC[C@]2(C)OC(=O)CC[C@@H]12
inactive: [1] | [6] | [7] | [8] | [9]

C[CH2][Hg][S]c1ccccc1C(=O)O
active: [1] 2.31 µM | [14] 2.66 µM | [15] 841 nM | [16] 668 nM | [17] 12.3 µM
inactive: [6] | [7] | [8] | [9]

C[C@@H]1[C@@H]2Cc3ccc(O)cc3[C@@]1(C)CCN2CC1CC1
inactive: [1] | [3] | [4] | [5] | [6] | [7] | [8] | [9]

CCNC(=O)[C@H]1O[C@@H](n2cnc3c(N)ncnc32)[C@H](O)[C@@H]1O
inactive: [2] | [3] | [4] | [10] | [11] | [13] | [5] | [6] | [7] | [8] | [9]

O=S1(=O)N(CCN2CC=C(c3c[nH]c4cc(F)ccc34)CC2)c2cccc3c2N1CCC3
inactive: [2] | [3] | [4] | [10] | [11] | [12] | [5] | [6] | [7] | [8] | [9]

COc1ccc(OC)c(C(O)C(C)N)c1 (centres undefined)
inactive: [2] | [3] | [4] | [10] | [11] | [12] | [5] | [6] | [7] | [8] | [9]

CC(C)NP(=O)(NC(C)C)OP(=O)(NC(C)C)NC(C)C
inactive: [2] | [3] | [4] | [10] | [11] | [13] | [5] | [6] | [7] | [8] | [9]

COc1ccc2[nH]cc(CCN)c2c1
inactive: [2] | [3] | [4] | [10] | [11] | [13] | [5] | [6] | [7] | [8] | [9]

CN(C)[C@@H]1C(=O)C(C(N)=O)=C(O)[C@@]2(O)C(=O)C3=C(O)c4c(O)ccc(Cl)c4[C@@](C)(O)[C@H]3C[C@@H]12
inactive: [1] | [6] | [7] | [8] | [9]

CC(C)(C)c1o[nH]c(=O)c1CC(N)C(=O)O (centres undefined)
inactive: [2] | [3] | [4] | [10] | [11] | [12] | [5] | [6] | [7]

NC(CCCCCP(=O)(O)O)C(=O)O (centres undefined)
inactive: [2] | [3] | [4] | [10] | [11] | [13] | [5] | [6] | [7] | [8] | [9]

CN[C@H]1C[C@@H](N)[C@H](O)[C@@H](O[C@@H]2O[C@H](CO)[C@H](O)[C@@H]3OC4(O[C@H]23)O[C@H](C(N)CO)[C@H](O)[C@H](O)[C@H]4O)[C@@H]1O (some centres undefined)
inactive: [1] | [6] | [7] | [8] | [9]

CCCN(CCC)CCc1ccc(O)c(O)c1
inactive: [2] | [3] | [4] | [10] | [11] | [12] | [5] | [6] | [7] | [8] | [9]
